Compound activity (PubChem)
HEK293 tox = cytotoxic compounds in HEK 293 cells. Potency, µM (highest dose often 115 µM), without a hit: top-dose activity change, negative = cytotoxicity, usual class: inhibitors. actives 6.6% (n = 94,000). HEK 293 viability, ATP luminescence (CellTiter-Glo), 48-72 h; further: nearly all actives have a fitted effect of over 60% in size
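Cells seeded first (HEK 293, 250 cells/well), then compound added by pintool. Incubation ran 48 or 72 hr at 37 degree Celsius. CellTiter-Glo was added and luminescence imaged after 10 min at room temperature.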
GPT2 inhibitor = blocks human glutamate pyruvate transaminase 2; Q8TD30; Recombinant GPT2, coupled pyruvate oxidase/HRP Amplex Red fluorescence; Potency, µM (titrated, usually from 57.7 µM), for the others: at the highest dose activity change, negative = inhibition, actives largely listed as inhibitors; actives 0.25% (n = 100,000); AID 1671188; further: nearly all actives have a fitted effect of over 60% in size
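GPT2 10ng/uL, a-KG 250uM, L-Ala 2mM, HEPES pH7.5 + 0.0001% Tween; 30 min RT. Then Amplex mix (PO/HRP/ThPP), 30 min RT dark, fluorescence. AOA 50uM used as positive control.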
FLuc inh = inhibitors of firefly (Photinus pyralis) luciferase; P08659; purified P. pyralis luciferase, luminescence, biochemical; Potency, µM (titrated, usually from 115 µM), usual class: inhibitors; actives 2.5% (n = 76,000); AID 1347043; further: nearly all actives have a fitted effect of over 65% in size
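Cell-free enzyme assay, 10nM P. pyralis luciferase, luciferin and ATP each at 10uM. Inhibition profiled over a 6-point titration, read as luminescence.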
hNpr1 antagonist = blocks ANP-stimulated signaling of human Npr1 receptor; AID 1347048; Potency, µM (highest dose often 46.3 µM), for the others: top-dose activity change, negative = inhibition, usual class: inhibitors; actives 1.6% (n = 76,000); HEK293 hNpr1 GloSensor cGMP, ANP-stimulated luminescence; calls by dose curve; further: nearly all actives have a fitted effect of over 60% in size
Target sequence (P16066 whole entry, looked up): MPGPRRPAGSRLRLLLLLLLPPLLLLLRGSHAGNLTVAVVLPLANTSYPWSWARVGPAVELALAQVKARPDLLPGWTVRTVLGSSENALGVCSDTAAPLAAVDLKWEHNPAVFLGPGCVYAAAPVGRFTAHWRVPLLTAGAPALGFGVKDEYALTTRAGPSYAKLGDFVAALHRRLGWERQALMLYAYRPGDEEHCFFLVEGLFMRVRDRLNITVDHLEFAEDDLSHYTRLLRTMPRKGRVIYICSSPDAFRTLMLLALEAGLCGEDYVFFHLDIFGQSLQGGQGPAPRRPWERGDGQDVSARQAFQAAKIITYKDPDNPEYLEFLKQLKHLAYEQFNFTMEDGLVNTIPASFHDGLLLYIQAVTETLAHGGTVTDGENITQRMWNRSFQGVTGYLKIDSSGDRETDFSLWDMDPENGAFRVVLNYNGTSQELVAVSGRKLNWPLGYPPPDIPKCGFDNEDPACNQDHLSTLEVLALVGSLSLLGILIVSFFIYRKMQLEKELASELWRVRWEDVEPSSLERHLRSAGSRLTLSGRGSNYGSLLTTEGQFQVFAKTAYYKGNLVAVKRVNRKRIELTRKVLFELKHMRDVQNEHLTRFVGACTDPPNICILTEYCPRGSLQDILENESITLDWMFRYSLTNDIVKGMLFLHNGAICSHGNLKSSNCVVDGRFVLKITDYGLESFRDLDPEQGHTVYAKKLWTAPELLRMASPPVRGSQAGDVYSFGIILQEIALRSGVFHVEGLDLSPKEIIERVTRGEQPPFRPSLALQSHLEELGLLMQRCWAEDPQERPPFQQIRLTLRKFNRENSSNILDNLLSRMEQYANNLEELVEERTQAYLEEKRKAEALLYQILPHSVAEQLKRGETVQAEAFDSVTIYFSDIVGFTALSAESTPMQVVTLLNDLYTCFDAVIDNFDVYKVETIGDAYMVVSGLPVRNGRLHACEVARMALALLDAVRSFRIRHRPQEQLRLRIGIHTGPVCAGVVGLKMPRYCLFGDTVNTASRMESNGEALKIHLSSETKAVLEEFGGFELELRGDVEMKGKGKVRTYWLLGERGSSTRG
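HEK293 cells stably expressing human Npr1 and cGMP GloSensor pGS-40F, loaded 2 h with 2% GloSensor reagent, given compound 30 min at room temperature. Luminescence read before and 20 min after 0.1 nM hNppA.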
3T3 cytotox = NIH 3T3 cell cytotoxicity; actives 4.3% (n = 94,000); NIH 3T3 viability, CellTiter-Glo ATP luminescence, 48-72 h; AID 1345082; Potency, µM (series often up to 96.7 µM), for the others: at the highest dose activity change, negative = cytotoxicity, usual class: inhibitors; further: nearly all actives have a fitted effect of over 55% in size
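Mouse fibroblast NIH 3T3 cells, 400 per well, received compound via pintool and were incubated for 48 or 72 hr prior to CellTiter-Glo ATP luminescence measurement.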
Starred values were filed as active, the others as inactive; i = inactive; ? = inconclusive; . = not tested or not shown; ! = not confirmed by another sample; [ ] = dose if it differs, or a comment. Most compounds without a hit are left out; they make up all but 10% or so of the library. Unless noted, the call rests on the fitted dose curve; in most records, active means well fitted curve in the direction sought with a large enough effect; inconclusive means small, poorly fitted or top-dose-only effect, or another doubt; inactive means no such curve, though single readings can be large; an effect the other way counts as inactive or inconclusive. On the % scale 0 is the no-effect control and ±100 the full control effect; potency means the concentration at half of the fitted maximal effect.

SMILES	HEK293 tox	GPT2 inhibitor	FLuc inh	hNpr1 antagonist	3T3 cytotox
CC(C)c1ccc(CN2CCc3c(n(Cc4ccccc4)n(-c4ccccc4)c3=O)C2)cc1	?	?	i	-16.6%	?
Fc1ccccc1OCC1CCCN(c2nccc(-c3cccnc3)n2)C1 (stereo unspecified)	?	?	i	-0.5%	79.4µM*
CO[C@H]1C=CC=C(C)C(=O)NC2=CC(=O)C(NCCN(C)C)=C(C[C@@H](C)C[C@H](OC)[C@@H](O)[C@@H](C)C=C(C)[C@@H]1OC(N)=O)C2=O	.	30.6µM*	.	.	.
COc1ccccc1-c1cc2c(ccn2CC2CCN([S+](C)(=O)[O-])CC2)c(N2CCOCC2)n1	?	-13.2%	i	-5.5%	?
COCCN[C@H]1C[C@@H]2c3[nH]c4ccccc4c3C[C@@H](C(=O)OC)N2[C@H](c2ccccc2)C1	39.8µM*	0.8%[88.5 µM]	i	-13.9%[70.6 µM]	35.5µM*
CC(C)NC(=O)N1CCN(C(=O)c2nc3cccnc3n(CCc3ccccc3)c2=O)CC1	-2.5%	-5.6%	.	.	-4.4%
COc1cccc(-c2cccc(CN3CCCC3C(=O)NCc3cccs3)c2)c1 (stereo unspecified)	?	i	.	.	?
Cc1ccc(-c2cc3c(=O)n(CC(O)c4ccc(C)c(C)c4)ccn3n2)c(C)c1 (stereo unspecified)	39.8µM*	i	i	?	?
O=C(c1ccccc1OCC1CCCN(C(=O)C2CCCC2)C1)N1CCOCC1 (stereo unspecified)	-4.0%	2.4%	.	.	-24.2%
COc1cccc(-c2noc(NCc3cccc(Cl)c3)n2)c1OC	79.4µM*	i	i	-5.1%	?
C#CCNC(=O)C1CCCN(Cc2cccc(-c3ccc(F)cc3F)c2)C1 (stereo unspecified)	44.7µM*	1.7%	.	.	?
O=C(c1ccc(Cl)cc1)N1CCC2(CC1)CC(c1cccc(C(F)(F)F)c1)=NO2	31.6µM*	.	.	.	?
Cc1ccsc1C(=O)N1CCC(Cc2nc(-c3ccncc3)n[nH]2)CC1	-5.8%	i	.	.	-12.9%
COc1cccc2c1OCCCN(c1cc(C3CC(O)C3)nc(N)n1)C2 (stereo unspecified)	?	-0.5%[11.5 µM]	i	-29.9%	12.6µM*
Cc1ccc([S+](=O)([O-])NC2CCCN(c3ccc4nnc(-c5ccccc5)n4n3)C2)cc1 (stereo unspecified)	25.1µM*	.	.	.	?
COc1ccc(CN2CCOC[C@H]2c2ncc(-c3ccc(OC)cc3)[nH]2)cc1	89.1µM*	?	i	-5.5%[70.6 µM]	?
CCN1CCC2(CCC1=O)CN(Cc1ccc(C)c3ccccc13)CCN2C (stereo unspecified)	79.4µM*	-5.2%[11.5 µM]	i	4.6%	-11.4%
COC[C@@H]1OCCN(C(=O)NCc2ccc(C)cc2)[C@H]1c1ccccc1	-5.1%	-5.1%	.	.	-14.9%
O=C(NCc1cccs1)C1CCCN(Cc2cccc(-c3ccsc3)c2)C1 (stereo unspecified)	39.8µM*	i	.	.	?
Cn1c2c(c3ccccc31)CN(C(=O)Nc1ccccc1F)CC2	44.7µM*	-18.4%	?	-2.9%	35.5µM*
C(Cc1noc(C2CNC2)n1)OCC1CC1	11.2µM*	-6.2%	i	-29.5%	15.8µM*
Cc1nn2c(c1-c1ccccc1OCc1ccccc1)N(C(=O)C1CCOCC1)CCC2	?	?	i	-19.9%[70.6 µM]	?
Cc1ccc(C(=O)N2CCc3sc(C(=O)NCCN4CCCCCC4)cc3C2)cc1	?	1.8%	i	8.4%	?
COc1ccc(F)cc1-c1cccc(C(=O)NCC(=O)NCc2ccc(C(F)(F)F)cc2)c1	39.8µM*	.	.	.	39.8µM*
O=C(c1ccc(F)cc1F)N1CCN(c2cc(-c3ccc(F)cc3)[nH]n2)CC1	39.8µM*	i	i	?	?
SMILES	HEK293 tox	GPT2 inhibitor	FLuc inh	hNpr1 antagonist	3T3 cytotox
COC(=O)C[C@H]1c2cccnc2C(=O)N(C)[C@@H]1C(=O)NCCc1ccccc1	?	-5.1%[27.3 µM]	.	.	?
O=C(Nc1cccc(-n2cccn2)c1)C1CCCN(Cc2cccc(F)c2F)C1 (stereo unspecified)	31.6µM*	?	i	-14.4%	?
Cc1ccccc1-c1cccc(CN2CCOC(CCN)C2)c1 (stereo unspecified)	?	?	i	-7.0%	20µM*
Cc1ccc(C(=O)NCCn2ccn3nc(-c4cc(C)ccc4C)cc3c2=O)cc1	?	i	i	-7.1%	-16.5%
COC1CCC(C(=O)N2CCc3c(n(CCOc4ccccc4)n(-c4ccccc4)c3=O)C2)CC1 (stereo unspecified)	-7.2%	-9.9%	i	1.1%	20µM*
CCN1C(=O)C2CC3(CCN(Cc4ccc5c(c4)CCO5)CC3)CN2C1=O (stereo unspecified)	?	1.7%	.	.	-23.0%
Fc1ccc2c(c1)nc1n2[C@@H](CNCc2ccccn2)COC1	?	4.9%[88.5 µM]	i	-7.5%[70.6 µM]	?
C[S+](=O)([O-])N1CCNc2cnc(Nc3cccc(C(F)(F)F)c3)nc2C1	?	-18.0%[88.5 µM]	?	?	?
COc1cccc(C(=O)Nc2cc(-c3cccnc3)nn2-c2ccccc2)c1	?	-7.4%	.	.	?
Cc1cccc(-c2nc(CN3CCC(c4nc(-c5cccn5C)no4)C3)no2)c1 (stereo unspecified)	?	i	.	.	?
COCc1cc(=O)n(CC(=O)Nc2cc(C)ccc2OC)c(N2CCOCC2)n1	?	-0.3%	i	-3.7%	?
Cc1ccc(-c2cn3c(n2)CO[C@@H](CNCc2ccc(Cl)cc2)C3)cc1	56.2µM*	0.1%[88.5 µM]	?	?	44.7µM*
N#Cc1cccnc1-c1cccc(C(=O)NCCNC(=O)c2ccc(F)cc2)c1	?	-1.5%	.	.	?
CN1CCN(Cc2ccc(-c3cnc4c(OCc5ccccc5)nccn34)cc2)CC1	?	-7.3%[88.5 µM]	31.6µM*	?	?
COc1ccc(-c2ccc(C(=O)Nc3cccc(Cl)c3)c(Cl)c2)nn1	?	.	.	.	-17.3%
O=C(Cc1ccc2c(c1)OCO2)N1CCOCC2(CN(Cc3cc(F)cc(F)c3)C2)C1	56.2µM*	-9.2%[88.5 µM]	i	4.4%[70.6 µM]	35.5µM*
CC(C)C(NC(=O)c1cn(C2CCC(N)CC2)nn1)c1nc(C2CC2)no1 (stereo unspecified)	-12.2%	1.5%	i	9.6%	-16.9%
c1ccc2ncc(CNC[C@H]3Cn4c(-c5ccc6c(c5)OCCO6)cnc4CO3)cc2c1	50.1µM*	?	?	35.5µM*	?
COc1ccc(-c2cc(N3CCCC(NC(=O)c4cccc(C#N)c4)C3)n[nH]2)cc1 (stereo unspecified)	?	i	20µM*	-16.2%	?
COc1cccc(C(=O)N2CCC(C(=O)N3CCC4(CC3)CC(=O)Nc3ccccc3O4)C2)c1 (stereo unspecified)	-21.1%	-17.6%	.	.	-14.3%
COCCNC(=O)c1cc(C2CC2)nc2c1c(C1CCNC1)nn2C (stereo unspecified)	-7.8%	i	.	.	-8.1%
COc1cccc(CNC(=O)c2ccc3nnc(Cc4ccco4)n3c2)c1	-0.2%[172 µM]	3.0%[88.5 µM]	.	.	?
O=C(c1cccc(F)c1)N1CCC(n2cc(-c3nc(-c4ccccc4)no3)nn2)C1 (stereo unspecified)	?	i	i	-4.9%	?
COC1CCN(C(=O)c2ccnc(-c3nnc4ccc(N(C)C)nn34)c2)CC1	-5.5%[172 µM]	0.8%[88.5 µM]	i	6.2%[70.6 µM]	44.7µM*
Cc1noc2nc(C(C)C)cc(C(=O)NC3CCCc4c3[nH]c3c(Cl)cccc43)c12 (stereo unspecified)	35.5µM*	-7.1%	i	-1.7%	?
